# Values without a mark were called inactive. The rule behind the calls is not given here.
# Molecular target: Pantothenate synthetase (Mycobacterium tuberculosis (strain ATCC 25618 / H37Rv)) (UniProt P9WIL5)
# Assay: Recombinant Mtb pantothenate synthetase (PanC) inhibitors, coupled enzyme, confirmatory (AID 375);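 note: 0% = full reaction with vehicle and 100% = no enzyme background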
# Details: coupled enzyme assay; at 10 µM, hits give high values
# Sequence of Pantothenate synthetase (Mycobacterium tuberculosis (strain ATCC 25618 / H37Rv)) (P9WIL5 whole entry, looked up): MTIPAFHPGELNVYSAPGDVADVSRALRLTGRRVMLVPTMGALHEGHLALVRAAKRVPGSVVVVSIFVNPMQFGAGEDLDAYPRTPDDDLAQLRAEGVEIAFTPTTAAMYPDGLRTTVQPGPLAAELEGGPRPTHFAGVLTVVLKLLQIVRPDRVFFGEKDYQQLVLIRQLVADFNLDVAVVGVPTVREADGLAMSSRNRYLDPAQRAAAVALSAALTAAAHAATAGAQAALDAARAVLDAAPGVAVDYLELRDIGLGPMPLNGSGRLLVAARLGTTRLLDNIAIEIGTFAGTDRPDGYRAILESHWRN
row,SMILES,inhibition [%]
1,CSC(=O)CC(=O)NC(=O)c1ccccc1,1
2,CC(C)C(=O)Nc1ccc(-c2nc3cccnc3o2)cc1,2
3,CN1C(=O)C(O)(CC(=O)c2ccc3c(c2)OCO3)c2ccccc21 (stereo not drawn),0
4,Nn1c(SCC(=O)Nc2ccc3c(c2)OCO3)nnc1C1CC1,4
5,CCCn1nnnc1SCC(=O)c1ccc2c(c1)OCCO2,11
6,Cn1c(C(=O)NCC2CCCO2)cc2c(=O)n(C)c3ccccc3c21 (stereo not drawn),0
7,C=CCn1c(=O)n(CCOC)c(=O)c2sc3ccccc3c21,0
8,CCOC(=O)Cc1nnc(Nc2cccc(O)c2)c2ccccc12,9
9,CC(C)(C)OC(=O)N1CC=C2C(C#N)=C(N)C(C#N)(C#N)C(c3cccs3)C2C1 (stereo not drawn),0
10,CC(=O)Nc1sc2c(c1CN1CCN(c3ccccn3)CC1)CCCC2,2
11,O=C(CCCC(=O)N(CC(=O)NC1CCCCC1)Cc1ccc2c(c1)OCO2)Nc1ccccn1,2
12,Cc1cc(C(=O)N2CCN(C(c3ccccc3)c3ccccc3)CC2)no1,3
13,CCOC(=O)c1ccc(NC(=O)NC(C)C2CCCO2)cc1 (stereo not drawn),0
14,CCOc1ccccc1-c1nc(-c2ccc(C)nc2OC)no1,3
15,CCOc1ccc(-c2nnc(N)s2)cc1,0
16,COC(=O)CCN(C(=O)c1ccc2c(c1)OCO2)c1ccccn1,0
17,COc1ccc(OC)c2[nH]c(=O)c(CCNC(=O)CC(C)C)cc12,2
18,CC(C)[C@H](NC(=O)OC(C)(C)C)c1nnc(S(=O)(=O)Cc2c(F)cccc2Cl)o1,0

# From PubChem BioAssay
